# From PubChem BioAssay (NCATS)
# Where “and” joins values, the source holds several entries; their conditions need not be identical. Identical values can stand only once. Results filed as inconclusive are left out. A call without a number means that no potency is given here. A structure can be active in one record and inactive in another. Calls of active or inactive are those of the source. Unless noted, the call rests on the fitted dose curve; in most records, active means well fitted curve in the direction sought with a large enough effect; inconclusive means small, poorly fitted or top-dose-only effect, or another doubt; inactive means no such curve, though single readings can be large; an effect the other way counts as inactive or inconclusive.
# Assays:
# [1] = Cell Viability - LYMP2-014 (AID 983);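 further: series mostly up to about 92 µM; cells exposed to compound for 24 h at 37 °C; nearly all actives have a fitted effect of over 50% in size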
# How it was run: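 Quantitative HTS in lymphoblastoid cells: 24 hr compound exposure, then CellTiter-Glo ATP luminescence. Positive control was tetraoctylammonium bromide, 6.4pM to 92 uM.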
# [2] = Cell Viability - LYMP2-016 (AID 984); further: nearly all actives have a fitted effect of over 55% in size
# How it was run: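 Acute toxicity in a Coriell human lymphoblastoid line is scored as loss of intracellular ATP over 24 h of treatment in complete medium. CellTiter-Glo signal is fitted across concentrations with the Hill equation to give AC50.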
# [3] = Cell Viability - LYMP2-018 (AID 985); further: nearly all actives have a fitted effect of over 50% in size
# How it was run: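 In this qHTS viability assay, cells are treated for 24 hr and cellular ATP is quantified by luciferase-based luminescence, with tetraoctylammonium bromide as positive control.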
# [4] = Cell Viability - LYMP2-020 (AID 986);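 further: series mostly up to about 92 µM; cells exposed to compound for 24 h at 37 °C; nearly all actives have a fitted effect of over 55% in size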
# How it was run: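 Cells at 2500 per well receive a 24 hr compound exposure at 37 C. Viability is measured as ATP-dependent luciferase luminescence, with AC50 modeled from qHTS concentration-response curves.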
# [5] = Cell Viability - LYMP2-022 (AID 987); further: nearly all actives have a fitted effect of over 55% in size
# How it was run: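 In this qHTS cytotoxicity screen, compound titrations were incubated 24 hr at 37 C with human lymphoblastoid cells in complete medium. Luciferase-based ATP luminescence provided the viability signal.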
# [6] = Cell Viability - LYMP2-024 (AID 988); further: nearly all actives have a fitted effect of over 60% in size
# How it was run: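 Cells at 2500 per well received compound for 24 hr after a 5 hr settling period. Viability was scored by CellTiter-Glo luminescence, with AC50 from Hill fits.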
# [7] = Cell Viability - LYMP2-026 (AID 989);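 further: cells exposed to compound for 24 h at 37 °C; nearly all actives have a fitted effect of over 50% in size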
# How it was run: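 Acute toxicity screen in complete culture medium, with 24 hr compound exposure at 37 C. Viability read as cellular ATP via luciferase reaction, with tetraoctylammonium bromide (6.4pM to 92 uM) as positive control.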
# [8] = Cell Viability - LYMP1-002 - Assay at 24 hr (AID 993)
# How it was run: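 Viability was judged from intracellular ATP using a luciferase read-out, following a 24-hour compound incubation at 37 C of lymphoblastoid cells seeded at 2500 per well. Concentration-response data were fitted to the Hill equation for AC50.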
# [9] = Cell Viability - LYMP1-002 - Assay at 40 hr (AID 994); further: nearly all actives have a fitted effect of over 60% in size
# How it was run: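 Concentration-dependent ATP loss after 40 hr treatment at 37 C defined toxicity; AC50 values were obtained by fitting the standard Hill equation.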
# [10] = qHTS Assay for Identification of Small Molecule Inducers of Hypoxia Response (AID 2120; active means well fitted curve in the direction sought with a large enough effect in the signal ratio, with a control signal flat, not every such curve was filed as active; the % refers to the signal ratio)
# How it was run: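 HRE-bla ME-180, 2500 cells/well, 0.5% dialyzed FBS medium; cpd titration, 17 h 37 degrees C; CCF4 2.5 h RT; Ex 405, Em 460/530 ratio -> %Activity, AC50.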
# [11] = molecular target: Bile acid receptor (Homo sapiens) (UniProt Q96RI1); experiment: qHTS assay for small molecule antagonists of farnesoid X receptor signaling (AID 588526; calls by dose curve)
# How it was run: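 Antagonist mode: titrated compounds tested against chenodeoxycholic acid stimulation (normalized to 50 uM CDCA and DMSO) in GeneBLAzer HEK293T cells for 16 h. Beta-lactamase read by CCF4 fluorescence; IC50 from Hill fits.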
# [12] = molecular target: Glucocorticoid receptor (Homo sapiens) (UniProt P04150); experiment: qHTS assay for small molecule agonists of glucocorticoid receptor signaling (AID 588532; active means well fitted curve in the direction sought with a large enough effect in the signal ratio, with a control signal flat; the % refers to the signal ratio); details: HeLa MMTV-bla, beta-lactamase ratio, agonist, 18 h; stronger effect = higher value; percent of dexamethasone control, DMSO zero
# How it was run: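 Cells were plated and rested 3-5 h at 37 C, compounds were added in titration and incubated 18 h, then CCF4 substrate was loaded for 2 h at RT before reading blue/green fluorescence. EC50 came from Hill-equation fitting.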
# [13] = molecular target: Glucocorticoid receptor (Homo sapiens) (UniProt P04150); experiment: qHTS assay for small molecule antagonists of glucocorticoid receptor signaling (AID 588533; active means well fitted inhibition curve with a large enough effect in the signal ratio, with a control signal flat, not every such curve was filed as active; the % refers to the signal ratio)
# How it was run: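 Antagonist-mode qHTS: compound titrations added to GRE-bla HeLa cells, then dexamethasone 2 nM final; 18 h, 37 C. CCF4 FRET fluorescence normalized to dexamethasone and DMSO; IC50 from Hill fit.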
# [14] = qHTS assay for small molecule antagonists of peroxisome proliferator-activated receptor delta signaling (AID 588535; active means well fitted inhibition curve with a large enough effect in the signal ratio, with a control signal flat, not every such curve was filed as active; the % refers to the signal ratio;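 on max response: cells co-treated with a PPAR-delta agonist as stimulator during compound exposure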); details: HEK293T PPARd-UAS-bla, beta-lactamase FRET ratio, 18 h; 460 nm channel
# How it was run: (§1)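 Beta-lactamase reporter read-out (405 nm excitation, 460/530 nm emission) after CCF4 loading for 2 hrs at RT. HEK293T PPAR-delta-UAS-bla cells, 2% charcoal/dextran FBS, compounds for 18 hrs at 37 C. Hill fit gave IC50 and efficacy.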
# [15] = molecular target: Peroxisome proliferator-activated receptor delta (Homo sapiens) (UniProt Q03181); experiment: as above
# How it was run: as §1
# [16] = molecular target: Vitamin D3 receptor (Homo sapiens) (UniProt P11473); experiment: qHTS assay for small molecule antagonists of vitamin D receptor signaling (AID 588541; calls by dose curve;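 further: receptor activated by calcitriol during compound treatment; series mostly up to about 77 µM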)
# How it was run: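 VDR-UAS-bla HEK293T cells in 2% charcoal-stripped FBS were stimulated with 1-alpha,25-dihydroxyvitamin D3 (3 nM final) plus compound for 16 h at 37 C. The beta-lactamase CCF4 readout was normalized to 50 nM agonist and DMSO, and Hill fits gave IC50.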
# [17] = molecular target: Vitamin D3 receptor (Homo sapiens) (UniProt P11473); experiment: qHTS assay for small molecule agonists of vitamin D receptor signaling (AID 588543; calls by dose curve)
# How it was run: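 qHTS in agonist mode: compound titrations stimulate a VDR-driven β-lactamase reporter in HEK293T cells over 16 h at 37 °C. Response normalized to 50 nM 1α,25-dihydroxyvitamin D3 = 100%, DMSO = 0%; Hill fitting gives EC50 and maximal response.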
# [18] = qHTS assay for small molecule agonists of retinoid X receptor alpha signaling (AID 588544); details: HEK293T RXRa-UAS-bla, beta-lactamase reporter, 18 h; 530 nm emission
# [19] = molecular target: Thyroid hormone receptor beta (Homo sapiens) (UniProt P10828); experiment: qHTS assay for small molecule agonists of thyroid hormone receptor beta signaling (AID 588545; calls by dose curve)
# How it was run: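 In this cell-based screen, titrated compounds act on HEK 293 cells held in medium with 2% charcoal/dextran FBS, NEAA and pyruvate for 18 hrs at 37 C. Responses are expressed relative to T3 (10 nM) as 100% and basal DMSO as 0%.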
# [20] = qHTS assay for small molecule antagonists of retinoid X receptor alpha signaling (AID 588546; active means well fitted inhibition curve with a large enough effect in the signal ratio, with a control signal flat, not every such curve was filed as active; the % refers to the signal ratio;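 further: cells stimulated with 9-cis-retinoic acid as agonist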); details: HEK293T RXRa-UAS-bla, beta-lactamase ratio, antagonist mode; measured here: W530 green channel, cytotoxicity proxy
# How it was run: (§2)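 Beta-lactamase reporter inhibition, read as CCF4 fluorescence ratio (ex 405, em 460/530 nm) after 2 h at RT. HEK293T UAS-bla cells, 2500/well, were stimulated with 9-cis-RA at 500 or 100 nM final alongside test compound for 18 h at 37 C.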
# [21] = molecular target: Retinoic acid receptor RXR-alpha (Homo sapiens) (UniProt P19793); experiment: as above; details: HEK293T RXRa-UAS-bla, beta-lactamase ratio, antagonist mode
# How it was run: as §2
# [22] = molecular target: Thyroid hormone receptor beta (Homo sapiens) (UniProt P10828); experiment: qHTS assay for small molecule antagonists of thyroid hormone receptor beta signaling (AID 588547; active means well fitted inhibition curve with a large enough effect in the signal ratio, with a control signal flat, not every such curve was filed as active; the % refers to the signal ratio;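 further: cells stimulated with 0.4 nM T3 agonist during compound exposure; series mostly up to about 77 µM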); details: TR-UAS-bla HEK293, beta-lactamase ratio, antagonist mode, 18 h
# How it was run: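 TR-UAS-bla GripTite HEK293 cells in 2% charcoal/dextran FBS medium; compounds 0.59 nM to 92 uM with T3 at 0.4nM final, 18 h at 37 C. Beta-lactamase read by CCF4 fluorescence (460/530 nm); Hill fits gave IC50 and efficacy.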
# [23] = molecular target: Voltage-gated inwardly rectifying potassium channel KCNH2 (Homo sapiens) (UniProt Q12809); experiment: qHTS Assay for Small Molecule Inhibitors of the Human hERG Channel Activity (AID 588834);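 further: U2OS cells transduced with hERG by BacMam; top concentration of the series differs between compounds; lower thallium flux fluorescence means stronger hERG block; nearly all actives have a fitted effect of over 50% in size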
# How it was run: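 Cells were infected with hERG-BacMam virus for 4 hrs at room temperature, grown overnight, then seeded at 2000/well. After dye loading and roughly 10 min compound treatment, thallium influx was triggered and fluorescence recorded.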
# [24] = qHTS assay for small molecule agonists of the antioxidant response element (ARE) signaling pathway (AID 651741; active means well fitted activation curve with a large enough effect in the signal ratio; the % refers to the signal ratio; further: potency means the concentration at half of the fitted maximal effect)
# How it was run: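 HepG2 ARE-bla reporter cells, 2,000/well; 5 h settle at 37 C/5% CO2; compound pin transfer (23 nL, DMSO); 16 h at 37 C; LiveBLAzer B/G FRET substrate, 2 h RT; fluorescence intensity read.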
# [25] = qHTS assay for small molecule activators of the p53 signaling pathway (AID 651743; active means well fitted activation curve with a large enough effect in the signal ratio, not every such curve was filed as active; the % refers to the signal ratio; further: series mostly up to about 92 µM); details: HCT-116 p53RE-bla, beta-lactamase FRET ratio, 16 h; activation: stronger effect = higher value
# How it was run: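 Reporter: beta-lactamase driven by p53 response elements, stably integrated in HCT-116 cells. Cells seeded at 4,000/well, 5 h preincubation, compound (DMSO) 16 h at 37 C; B/G FRET substrate 2 h RT; fluorescence intensity read.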
# Sequence of Vitamin D3 receptor (Homo sapiens) (P11473 whole entry, looked up): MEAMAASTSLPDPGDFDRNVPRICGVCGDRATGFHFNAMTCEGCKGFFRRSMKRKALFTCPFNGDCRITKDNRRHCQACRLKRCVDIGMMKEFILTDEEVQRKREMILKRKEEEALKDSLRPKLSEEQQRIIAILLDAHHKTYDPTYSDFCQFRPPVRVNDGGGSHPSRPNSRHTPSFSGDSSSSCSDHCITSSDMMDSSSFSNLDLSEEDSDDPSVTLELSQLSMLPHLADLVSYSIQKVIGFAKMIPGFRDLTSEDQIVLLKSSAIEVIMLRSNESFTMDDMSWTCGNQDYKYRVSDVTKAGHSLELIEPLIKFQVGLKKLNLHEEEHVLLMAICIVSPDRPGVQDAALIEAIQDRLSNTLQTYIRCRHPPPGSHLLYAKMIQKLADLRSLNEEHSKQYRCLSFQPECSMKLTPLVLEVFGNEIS
# Sequence of Thyroid hormone receptor beta (Homo sapiens) (P10828 whole entry, looked up): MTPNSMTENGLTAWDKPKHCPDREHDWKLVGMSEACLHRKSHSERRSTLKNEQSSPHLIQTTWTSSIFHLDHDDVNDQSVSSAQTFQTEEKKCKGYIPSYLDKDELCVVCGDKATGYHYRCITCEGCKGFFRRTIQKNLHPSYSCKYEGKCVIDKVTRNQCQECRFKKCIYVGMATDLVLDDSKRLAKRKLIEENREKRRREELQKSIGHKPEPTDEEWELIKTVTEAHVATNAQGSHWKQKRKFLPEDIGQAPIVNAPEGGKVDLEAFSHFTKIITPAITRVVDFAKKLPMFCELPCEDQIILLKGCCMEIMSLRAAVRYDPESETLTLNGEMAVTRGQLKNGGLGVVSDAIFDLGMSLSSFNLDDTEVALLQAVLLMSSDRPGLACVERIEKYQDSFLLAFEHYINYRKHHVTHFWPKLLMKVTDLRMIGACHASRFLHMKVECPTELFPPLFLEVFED
# Sequence of Glucocorticoid receptor (Homo sapiens) (P04150 whole entry, looked up): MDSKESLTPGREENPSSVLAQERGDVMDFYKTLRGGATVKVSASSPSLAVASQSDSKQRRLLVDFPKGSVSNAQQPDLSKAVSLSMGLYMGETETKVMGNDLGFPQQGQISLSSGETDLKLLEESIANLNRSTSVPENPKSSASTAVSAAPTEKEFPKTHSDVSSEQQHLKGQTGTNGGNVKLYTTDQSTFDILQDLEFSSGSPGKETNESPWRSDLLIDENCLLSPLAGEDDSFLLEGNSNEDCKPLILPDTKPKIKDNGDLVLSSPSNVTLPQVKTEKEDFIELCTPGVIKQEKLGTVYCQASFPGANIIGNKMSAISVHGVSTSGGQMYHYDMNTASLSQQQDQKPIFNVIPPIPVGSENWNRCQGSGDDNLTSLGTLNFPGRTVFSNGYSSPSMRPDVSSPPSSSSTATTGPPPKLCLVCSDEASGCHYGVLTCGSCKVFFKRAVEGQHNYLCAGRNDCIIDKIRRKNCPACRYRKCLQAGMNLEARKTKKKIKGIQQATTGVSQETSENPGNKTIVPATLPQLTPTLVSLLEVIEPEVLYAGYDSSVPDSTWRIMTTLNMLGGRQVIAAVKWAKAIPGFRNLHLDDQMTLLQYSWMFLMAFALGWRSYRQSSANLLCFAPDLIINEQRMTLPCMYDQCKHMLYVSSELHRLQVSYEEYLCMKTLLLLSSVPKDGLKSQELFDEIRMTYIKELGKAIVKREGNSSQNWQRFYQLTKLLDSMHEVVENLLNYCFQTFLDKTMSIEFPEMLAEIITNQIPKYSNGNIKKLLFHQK
# Sequence of Retinoic acid receptor RXR-alpha (Homo sapiens) (P19793 whole entry, looked up): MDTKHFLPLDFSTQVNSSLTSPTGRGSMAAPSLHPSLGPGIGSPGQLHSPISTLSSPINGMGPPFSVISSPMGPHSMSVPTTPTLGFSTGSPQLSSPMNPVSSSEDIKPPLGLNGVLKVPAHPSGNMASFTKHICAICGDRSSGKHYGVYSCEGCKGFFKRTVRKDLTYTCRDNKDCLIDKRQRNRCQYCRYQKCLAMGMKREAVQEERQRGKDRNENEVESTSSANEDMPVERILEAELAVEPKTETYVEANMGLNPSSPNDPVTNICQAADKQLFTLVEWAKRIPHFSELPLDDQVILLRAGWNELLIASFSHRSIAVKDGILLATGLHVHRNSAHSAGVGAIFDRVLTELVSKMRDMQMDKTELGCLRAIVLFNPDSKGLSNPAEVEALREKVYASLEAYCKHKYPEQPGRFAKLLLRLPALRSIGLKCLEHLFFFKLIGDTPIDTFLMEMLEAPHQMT
# Sequence of Peroxisome proliferator-activated receptor delta (Homo sapiens) (Q03181 whole entry, looked up): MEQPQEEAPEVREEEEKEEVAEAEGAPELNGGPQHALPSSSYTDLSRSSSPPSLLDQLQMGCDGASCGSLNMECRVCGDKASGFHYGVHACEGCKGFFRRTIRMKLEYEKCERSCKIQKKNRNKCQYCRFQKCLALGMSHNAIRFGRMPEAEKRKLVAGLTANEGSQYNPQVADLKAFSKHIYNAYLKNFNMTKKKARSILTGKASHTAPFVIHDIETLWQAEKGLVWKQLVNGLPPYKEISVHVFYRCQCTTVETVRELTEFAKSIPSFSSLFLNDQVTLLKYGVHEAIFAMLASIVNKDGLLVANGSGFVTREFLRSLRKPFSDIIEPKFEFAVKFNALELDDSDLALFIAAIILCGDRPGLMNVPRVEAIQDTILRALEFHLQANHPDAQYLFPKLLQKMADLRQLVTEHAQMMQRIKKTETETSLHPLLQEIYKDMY
# Sequence of Bile acid receptor (Homo sapiens) (Q96RI1 whole entry, looked up): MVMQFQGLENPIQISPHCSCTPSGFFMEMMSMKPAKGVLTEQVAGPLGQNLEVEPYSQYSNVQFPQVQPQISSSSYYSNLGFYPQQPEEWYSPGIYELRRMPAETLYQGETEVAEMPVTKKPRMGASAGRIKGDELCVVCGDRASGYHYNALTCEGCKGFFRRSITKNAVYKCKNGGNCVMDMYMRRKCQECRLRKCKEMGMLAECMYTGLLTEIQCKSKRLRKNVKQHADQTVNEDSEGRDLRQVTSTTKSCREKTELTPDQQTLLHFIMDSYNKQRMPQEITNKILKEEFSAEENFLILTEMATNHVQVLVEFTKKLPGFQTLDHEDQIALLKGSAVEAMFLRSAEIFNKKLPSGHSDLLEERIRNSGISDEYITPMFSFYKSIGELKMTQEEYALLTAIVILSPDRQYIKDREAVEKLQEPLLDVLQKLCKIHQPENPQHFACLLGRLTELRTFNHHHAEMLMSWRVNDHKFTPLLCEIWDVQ
# Sequence of Voltage-gated inwardly rectifying potassium channel KCNH2 (Homo sapiens) (Q12809 whole entry, looked up): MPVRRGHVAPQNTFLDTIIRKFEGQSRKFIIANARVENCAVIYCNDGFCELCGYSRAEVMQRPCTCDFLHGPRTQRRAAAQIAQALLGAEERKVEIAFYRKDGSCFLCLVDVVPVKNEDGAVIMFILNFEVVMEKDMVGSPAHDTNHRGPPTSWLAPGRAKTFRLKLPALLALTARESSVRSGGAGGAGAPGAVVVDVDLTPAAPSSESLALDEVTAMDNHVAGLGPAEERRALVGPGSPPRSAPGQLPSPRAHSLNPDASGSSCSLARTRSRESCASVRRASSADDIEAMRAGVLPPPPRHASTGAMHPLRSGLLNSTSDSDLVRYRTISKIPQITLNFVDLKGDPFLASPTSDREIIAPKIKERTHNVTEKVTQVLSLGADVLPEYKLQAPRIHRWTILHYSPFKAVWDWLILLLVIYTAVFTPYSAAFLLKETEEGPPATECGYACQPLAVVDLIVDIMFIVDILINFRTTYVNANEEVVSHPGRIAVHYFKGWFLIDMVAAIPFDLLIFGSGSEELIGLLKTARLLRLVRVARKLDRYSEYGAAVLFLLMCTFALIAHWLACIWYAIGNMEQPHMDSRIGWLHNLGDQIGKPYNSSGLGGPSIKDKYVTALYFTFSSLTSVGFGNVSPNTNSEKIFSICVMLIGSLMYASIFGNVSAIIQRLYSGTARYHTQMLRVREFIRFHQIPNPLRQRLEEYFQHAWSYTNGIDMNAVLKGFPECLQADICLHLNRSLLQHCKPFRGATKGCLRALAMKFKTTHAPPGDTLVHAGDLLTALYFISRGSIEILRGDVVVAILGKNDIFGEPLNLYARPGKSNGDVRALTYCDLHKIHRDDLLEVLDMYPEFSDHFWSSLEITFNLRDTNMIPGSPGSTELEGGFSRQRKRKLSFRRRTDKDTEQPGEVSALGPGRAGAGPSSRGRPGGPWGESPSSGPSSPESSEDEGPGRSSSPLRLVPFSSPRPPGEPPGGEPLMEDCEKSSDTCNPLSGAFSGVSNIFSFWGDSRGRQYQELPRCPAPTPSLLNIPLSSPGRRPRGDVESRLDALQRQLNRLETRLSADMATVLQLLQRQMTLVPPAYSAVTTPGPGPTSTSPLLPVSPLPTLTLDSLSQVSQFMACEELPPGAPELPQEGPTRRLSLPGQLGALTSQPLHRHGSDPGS
smiles,measurement,setting,value
C=CCc1ccc(OC)c(OC)c1,Potency,[1],inactive
same,Potency,[2],inactive
same,Potency,[3],inactive
same,Potency,[4],inactive
same,Potency,[5],inactive
same,Potency,[6],inactive
same,Potency,[7],inactive
same,Potency,[8],inactive
same,Potency,[9],inactive
same,outcome,[10],inactive
same,outcome,[11],inactive
same,activation,[12],-12.3% (inactive)
same,Potency,[13],inactive
same,max response,[14],10.2% and -6.71%
same,Potency,[15],inactive
same,outcome,[16],inactive
same,outcome,[17],inactive
same,max response,[18],-12.6% and 4.43%
same,outcome,[19],inactive
same,max response,[20],-6.05% and 0.363%
same,max response,[21],9.84% (inactive) and -24.7% (inactive)
same,activity change % (negative = inhibition),[22],11.4% (inactive)
same,Potency,[23],inactive
same,Potency,[24],33.5 µM (active) and inactive
same,activation,[25],0.847% (inactive) and -0.413% (inactive)
